Assay outcomes: PubChem BioAssay, National Center for Advancing Translational Sciences (NCATS)
JMJD2A Tudor – inhibitors of human JMJD2A Tudor domain. AlphaScreen JMJD2A-Tudor / H3K4me3 peptide binding. O75164. 390,000 tested, 4.4% active. Potency, µM (top dose mostly 114 µM), without a hit: at the highest dose activity change, negative = inhibition, usual class: inhibitors; further: on the % scale 0 is the no-effect control and ±100 the full control effect; nearly all actives have a fitted effect of over 50% in size
TDP1 block – blocks human tyrosyl-DNA phosphodiesterase 1; Q9NUW8; recombinant TDP1, AlphaScreen DNA substrate cleavage; Potency, µM (titrated, usually from 130 µM), for inactives: top-dose activity change, negative = inhibition, usual class: inhibitors; 350,000 tested, 0.28% active; further: on the % scale 0 is the no-effect control and ±100 the full control effect; nearly all actives have a fitted effect of over 40% in size
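Recombinant E. coli-expressed Tdp1 (1 nM) preincubated with compound 15 min at RT, then 5'-biotin/3'-phosphotyrosine-FITC DNA substrate (15 nM) added for 5 min. AlphaScreen beads (10 ug/ml) added, 10 min RT; tyrosine-FITC cleavage read as signal loss.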
Sfp inh – blocks B. subtilis Sfp PPTase activity; 310,000 tested, 3.5% active; Potency, µM, for the others: largest response in the series, negative = inhibition, usual class: inhibitors; AID 1490; Q9F4F7; Biochemical Sfp PPTase activity, qHTS;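 further: the enzyme is Sfp with the accession as filed and its product quenches rhodamine fluorescence; 0% = enzyme reaction without inhibitor and -100% = no enzyme wells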
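With Hepes-Na pH 7.6 buffer containing 10 mM MgCl2, Sfp (15 nM) modified BHQ-2-YbbR (12.5 uM) using rhodamine-CoA (5 uM). Two reads 30 minutes apart at 525/598 nm yielded each well's rate.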
HP1b chromo inh – HP1-beta chromodomain-methylated histone interaction inhibition | P83916 | AlphaScreen HP1-beta / biotin-H3K9me3 peptide binding | Potency, µM (highest dose often 114 µM), inactives show at the top dose activity change, negative = inhibition, actives largely listed as inhibitors | 390,000 tested, 0.56% active; further: nearly all actives have a fitted effect of over 70% in size
Target sequence (P83916 whole entry, looked up): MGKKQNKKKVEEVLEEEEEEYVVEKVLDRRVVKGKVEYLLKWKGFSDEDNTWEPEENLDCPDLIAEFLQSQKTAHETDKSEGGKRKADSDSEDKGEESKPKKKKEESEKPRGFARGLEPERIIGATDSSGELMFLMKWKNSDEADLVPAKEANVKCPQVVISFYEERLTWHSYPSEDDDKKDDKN
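Compound inhibition of the preformed complex between 50 nM HP1-beta and 50 nM biotinylated H3K9me3 peptide was read by AlphaScreen. Buffer was PBS pH 7.4 with 0.01% Tween-20. Incubations ran 30 min at room temperature, with 10 ug/mL donor/acceptor beads.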
G9a inh – blocks human histone lysine methyltransferase G9a. 350,000 tested, 8.8% active. AID 504332. G9a H3K9 monomethylation, AlphaScreen, 2 h. Q96KQ7. Potency, µM (doses to about 102 µM), for the others: top-dose activity, negative = inhibition, most hits filed as inhibitors; further: on the % scale 0 is the no-effect control and ±100 the full control effect; nearly all actives have a fitted effect of over 75% in size
Target sequence (Q96KQ7 913-1193 limits assumed): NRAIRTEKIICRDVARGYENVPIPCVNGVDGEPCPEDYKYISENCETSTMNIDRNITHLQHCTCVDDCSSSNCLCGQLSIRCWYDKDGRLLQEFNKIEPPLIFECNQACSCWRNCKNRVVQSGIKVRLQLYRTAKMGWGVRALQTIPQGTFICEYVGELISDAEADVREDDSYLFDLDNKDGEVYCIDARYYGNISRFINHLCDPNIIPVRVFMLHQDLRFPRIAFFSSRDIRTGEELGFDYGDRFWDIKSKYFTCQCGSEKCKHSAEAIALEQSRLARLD
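Methyltransferase reactions run at room temperature for 2 h (20 nM enzyme, 500 nM biotin-H3K9 peptide, 20 uM SAM) after a 15 min compound preincubation; product detected by AlphaScreen beads and anti-H3K9me1 antibody.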
BAZ2B block – BAZ2B (human) inhibition; 360,000 tested, 4.4% active; AlphaScreen BAZ2B-H3K14Ac peptide displacement; AID 504333; Potency, µM (top dose mostly 114 µM), for inactives: at the highest dose activity change, negative = inhibition, hits mostly inhibitors; Q9UIF8; further: on the % scale 0 is the no-effect control and ±100 the full control effect; nearly all actives have a fitted effect of over 60% in size
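BAZ2B (50 nM) with biotin-H3(5-23)K14Ac peptide (50 nM) in PBS pH 7.4, 0.01% Tween-20, preformed 30 min, then compound 30 min at room temperature; top concentration 110uM. AlphaScreen streptavidin donor/nickel chelate acceptor beads (10 ug/mL final), 20 min dark, signal read.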
* hit, by the source's call; ? = inconclusive; · = not tested or not shown; [ ] = remark or other dose. In the library only some 12% were active in any assay of this set; here they are far more common. The call rests on the fitted dose curve; in most records, active means well fitted curve in the direction sought with a large enough effect; inconclusive means small, poorly fitted or top-dose-only effect, or another doubt; inactive means no such curve, though single readings can be large; an effect the other way counts as inactive or inconclusive. Potency means the concentration at half of the fitted maximal effect.

SMILES | JMJD2A Tudor | TDP1 block | Sfp inh | HP1b chromo inh | G9a inh | BAZ2B block
CC[C@@H](C)[C@H](NS(=O)(=O)c1cccc2ccccc12)C(=O)N[C@H](C=O)Cc1c[nH]c2ccccc12 | · | 17% | ? | · | 0%[59 µM] | ·
CC1CCC/C(=N\Nc2ccc(Cl)c(C(=O)O)c2)C1 (configuration not stated) | 79µM* | ? | -1% | 5% | 7.9µM* | -37%
Cc1cccnc1NC(=O)c1ccc2c(c1)OCCO2 | -9% | 1%[0.505 µM] | · | 24% | 0% | 13%
COCCSc1nnc(NS(=O)(=O)c2ccccc2)s1 | -6% | 6% | -23% | 26% | 28µM* | ?
COc1ccccc1C(=O)N1CCN(C2CCN(Cc3ccccc3)CC2)CC1 | 7.9µM* | -7% | -18% | ? | 10µM* | 56µM*
O=S(=O)(Cc1ccccc1)c1nnnn1C1CCCCC1 | · | 3% | 4% | · | · | ·
O=C(Cc1cccs1)Nc1nnc(SCc2cccc3ccccc23)s1 | -29% | 2% | 9% | 30% | 45µM* | ?
S=C(NCc1ccc(Cl)cc1)Nc1ccc(Cl)cc1Cl | -2% | 3% | 5% | 14% | 24%[59 µM] | -2%
CN(C(=O)c1cnc(N2CCN(c3ncccn3)CC2)c2ccccc12)c1ccc(Cl)cc1 | -25% | 0% | 56µM* | 7% | 11%[59 µM] | -5%
O=C1CSC(=S)N1N=Cc1c(O)ccc2ccccc12 | 50µM* | · | · | ? | · | ·
CN(C)CCNc1oc(-c2ccc(COc3ccc(Cl)cc3)o2)nc1C#N | 40µM* | 5% | · | -13% | ? | ?
O=C(O)c1ccc(Nc2nc(-c3ccc([N+](=O)[O-])cc3)nc3ccccc23)cc1 | ? | · | 50µM* | -8% | 7% | 50µM*
NC(=O)c1ccc(-c2c(-c3ccccc3)sc3ccccc23)cc1 | -3% | 1% | · | 33% | 4%[0.501 µM] | 8%
Cc1nnsc1C(=O)Nc1ccc(S(=O)(=O)N2CCC(C)CC2)cc1 | -13% | 1% | 8% | 45% | 19% | -16%[57.1 µM]
CC1CCCCN1C(=O)CCn1c(=O)oc2ccccc21 (configuration not stated) | -11% | 3% | 7% | 47% | 30% | 0%
NC(=O)CC[C@@H]1NC(=O)[C@H](CO)NC(=O)c2cc([N+](=O)[O-])cc(I)c2OCC[C@@H](C(N)=O)NC1=O | -29% | -1% | 17% | 17% | 45µM* | -5%
C(=N\Nc1nc2ccccc2[nH]1)/c1cccc2cccnc12 | 14µM* | 8% | -8% | 10% | · | 7.1µM*
CC(=O)c1ccc(S(=O)(=O)N2Cc3ccccc3CC2C(=O)O)cc1 (configuration not stated) | 18µM* | · | 6% | 0% | 40µM* | ?
NC(=O)c1ccsc1NC(=O)CS(=O)(=O)c1ccc(Cl)cc1 | -3% | 6% | 9% | 31% | -4% | 2%
CCCCNC(=O)N1CCN(c2ccnc3cc(Cl)ccc23)CC1 | -11% | · | 6% | 11% | -35% | 2%
Cc1cccc(N2C(=O)CC(Sc3nccc(C)n3)C2=O)c1 (configuration not stated) | -11% | · | 11% | 48% | ? | 11%
CCCNC(=O)c1csc(Nc2cccc3ccccc23)n1 | -33% | · | -11% | -5% | 16%[0.501 µM] | ?
CC(C)OCCCNC(=O)c1c2c(nc3ccccc13)C(=O)N(C1CCCCC1)C2 | -12% | 10% | · | 5% | 8%[59 µM] | -11%
COc1ccc(-n2c(CN3CCN(c4ccccn4)CC3)nc3ccc([N+](=O)[O-])cc3c2=O)c(OC)c1 | ? | 7% | 5% | 3% | 32µM* | ?
